In ChEMBL document CHEMBL3988442, “University of Dundee, Small-Polar-MMV Screening Library” (2021):
Hit rate of the full screen: of about 48,000 compounds, about 13,000 (27%) showed an effect of 50% or more. This is one part of the list.

System: Wolbachia pipientis
Assay: Anti-Wolbachia Cell-Based Screen
Type: functional
Set-up: scale not given: in the data most compounds retested in dose-response had high values
Details: 5 µM

| SMILES | Percent Effect [%] |
| --- | --- |
| CC(C)Sc1ccc(N2CCN(Cc3ccccn3)CC2)nn1 | 14.48 |
| CC(C)NC(=O)N1CCC(c2nnc3n2CCNC3)CC1 | 121.8 |
| CS(=O)(=O)N1CCC(Nc2ccnc3ccc(Cl)cc23)CC1 | -4.778 |
| Cc1cnccc1CN(C)C(=O)c1cccc(CCC(C)(C)O)c1 | 0.1694 |
| O=S1(=O)NC2(CCCN(Cc3ccc(Cl)cc3)C2)COc2ccccc21 (configuration not stated) | 134.9 |
| Cc1ccccc1C(=O)NCc1ccc(N2CCNC(=O)C2)cc1 | 3.423 |
| Cc1noc(C(C)C)c1C(=O)NCCCN1CCCCCC1=O | 122 |
| CC(=O)N1CCc2[nH]cnc2C12CCN(CC1CCOC1)CC2 (configuration not stated) | -0.2967 |
| CN(c1cccnn1)[C@@H]1CC[C@@H]2CN(Cc3ccccc3C(=O)O)C[C@@H]21 | 106.4 |
| O=C(c1ccnc(-n2ccnc2)c1)N1CCCC(n2ccnc2)C1 (configuration not stated) | 100.2 |
| CC(O)CN1CCc2[nH]nc(C(c3ccccc3)c3ccccc3)c2C1 (configuration not stated) | 0.8234 |
| CC(=O)Nc1nc(C(=O)N2CCCC2Cn2cc(C)cn2)cs1 (configuration not stated) | -2.697 |
| COc1c(CNC2CCCc3ccccc32)c(C(C)C)nn1C (configuration not stated) | -2.774 |
| CC(C(=O)N1CCCN(c2ncccc2C#N)CC1)n1ccnc1 (configuration not stated) | 9.037 |
| Cc1ccc(CNC(=O)Nc2nnc(C(C)C)s2)n1C | -5.821 |
| CN(C)CCn1c2c(ccc1=O)CCN(C(=O)c1cccs1)CC2.O=C(O)C(F)(F)F | 111.2 |
| Cc1cccc(CN(C)Cc2nc3c(cnn3C)c(=O)[nH]2)c1 | -4.984 |
| COc1c(C)cnc(CNC(=O)CCc2nc3ccccc3[nH]2)c1C | 4.531 |
| CCC/C=C/c1ccc(CN2CCCC2)cn1 | -3.861 |
| COc1cc(C(C)NCc2ncccc2C)ccc1SC(F)F (configuration not stated) | -24.97 |
| Cc1nn(C)c(C)c1C1CCCN1Cc1nc2ccccc2n1C (configuration not stated) | 136.2 |
| CN1CCN(C[C@@H]2OC[C@H]3CN(Cc4cccc(F)c4)CC[C@H]32)CC1.O=C(O)C(F)(F)F.O=C(O)C(F)(F)F.O=C(O)C(F)(F)F | -7.407 |
| N#Cc1cccc(CN(CC(=O)N2CCCC2)CC2CCCO2)c1 (configuration not stated) | 11.29 |
| CCOC1CCCN(C(=O)c2[nH]nc(C3CC3)c2Br)C1 (configuration not stated) | 12.02 |
| CC(=O)c1cccc(NC(=O)C2CN(S(=O)(=O)C3CC3)C2)c1 | 8.617 |
| O=C(Cc1cccs1)N1CCOCC1CO (configuration not stated) | -3.953 |
| CS(=O)(=O)NC1CCN(Cc2coc(-c3ccc(Cl)cc3)n2)CC1 | 11.26 |
